# About 410 targets per protein were measured; listed, in parts, are those with the strongest signals and a random draw of the rest.
# Tests used:
# Experiment in all cases: glycan array binding signal (z-score within array); higher = stronger binding
# Details in all cases: glycan notation: IUPAC condensed, linker removed
# [1] = target: Fuc(a1-2)Gal(b1-3)GalNAc(b1-4)[Neu5Ac(a2-3)]Gal(b1-4)Glc
# Procedure, shortened: (§1)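 Negative Z-scores can be read as non-binding. The Z-score is calculated within each array and then averaged across arrays of one protein sequence at different concentrations or buffers and across linkers. Arrays, 3228 in all, were curated from the Consortium for Functional Glycomics database and kept only where the protein sequence was available.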
# [2] = target: Fuc(a1-2)Gal(b1-3)GlcNAc(b1-3)[Gal(b1-4)GlcNAc(b1-6)]Gal(b1-4)Glc
# Procedure, shortened: as §1
# [3] = target: Fuc(a1-2)Gal(b1-4)GlcNAc(b1-3)Gal(b1-4)GlcNAc
# Procedure, shortened: as §1
# [4] = target: Fuc(a1-2)Gal(b1-4)GlcNAc(b1-3)[Fuc(a1-3)[Gal(b1-4)]GlcNAc(b1-6)]Gal(b1-4)Glc
# Procedure, shortened: as §1
# [5] = target: Fuc(a1-2)Gal(b1-4)[Fuc(a1-3)]GlcNAc(b1-3)Gal(b1-4)[Fuc(a1-3)]GlcNAc
# Procedure, shortened: as §1
# [6] = target: Fuc(a1-2)[Gal(a1-3)]Gal(b1-4)GlcNAc(b1-3)[Fuc(a1-2)[Gal(a1-3)]Gal(b1-4)GlcNAc(b1-6)]GalNAc
# Procedure, shortened: as §1
# [7] = target: Fuc(a1-2)[Gal(a1-3)]Gal(b1-4)GlcNAc(b1-6)GalNAc
# Procedure, shortened: as §1
# [8] = target: Fuc(a1-2)[GalNAc(a1-3)]Gal(b1-3)GlcNAc(b1-2)Man(a1-3)[Fuc(a1-2)[GalNAc(a1-3)]Gal(b1-3)GlcNAc(b1-2)Man(a1-6)]Man(b1-4)GlcNAc(b1-4)GlcNAc
# Procedure, shortened: as §1
# [9] = target: Fuc(a1-2)[GalNAc(a1-3)]Gal(b1-4)GlcNAc(b1-3)Gal(b1-4)GlcNAc
# Procedure, shortened: as §1
# [10] = target: Fuc(a1-3)[Gal(b1-4)]GlcNAc(b1-2)Man(a1-3)[Fuc(a1-3)[Gal(b1-4)]GlcNAc(b1-2)Man(a1-6)]Man(b1-4)GlcNAc(b1-4)[Fuc(a1-6)]GlcNAc
# Procedure, shortened: as §1
# [11] = target: Fuc(a1-3)[Gal(b1-4)]GlcNAc(b1-6)GalNAc
# Procedure, shortened: as §1
# [12] = target: Gal(a1-3)Gal(b1-4)GlcNAc(b1-2)Man(a1-3)[Gal(a1-3)Gal(b1-4)GlcNAc(b1-2)Man(a1-6)]Man(b1-4)GlcNAc(b1-4)GlcNAc
# Procedure, shortened: as §1
# [13] = target: Gal(b1-3)[Fuc(a1-4)]GlcNAc
# Procedure, shortened: as §1
# [14] = target: Gal(b1-3)[Neu5Ac(a2-6)]GalNAc
# Procedure, shortened: as §1
# [15] = target: Gal(b1-4)GlcNAc(b1-2)Man(a1-3)[Gal(b1-4)GlcNAc(b1-2)Man(a1-6)]Man(b1-4)GlcNAc(b1-4)GlcNAc
# Procedure, shortened: as §1
# [16] = target: Gal(b1-4)GlcNAc(b1-2)Man(a1-3)[Gal(b1-4)GlcNAc(b1-2)Man(a1-6)][GlcNAc(b1-4)]Man(b1-4)GlcNAc(b1-4)[Fuc(a1-6)]GlcNAc
# Procedure, shortened: as §1
# [17] = target: Gal(b1-4)GlcNAc(b1-2)Man(a1-3)[GlcNAc(b1-4)][Gal(b1-4)GlcNAc(b1-2)Man(a1-6)]Man(b1-4)GlcNAc(b1-4)GlcNAc
# Procedure, shortened: as §1
# [18] = target: Gal(b1-4)GlcNAc(b1-2)Man(a1-6)Man(b1-4)GlcNAc(b1-4)GlcNAc
# Procedure, shortened: as §1
# [19] = target: Gal(b1-4)GlcNAc(b1-2)Man(a1-6)[GlcNAc(b1-2)Man(a1-3)]Man(b1-4)GlcNAc(b1-4)GlcNAc
# Procedure, shortened: as §1
# [20] = target: Gal(b1-4)GlcNAc(b1-3)Gal(b1-3)GalNAc
# Procedure, shortened: as §1
# [21] = target: Gal(b1-4)GlcNAc(b1-3)Gal(b1-4)GlcNAc(b1-3)Gal(b1-4)GlcNAc(b1-2)[Gal(b1-4)GlcNAc(b1-3)Gal(b1-4)GlcNAc(b1-3)Gal(b1-4)GlcNAc(b1-6)]Man(a1-6)[Gal(b1-4)GlcNAc(b1-3)Gal(b1-4)GlcNAc(b1-3)Gal(b1-4)GlcNAc(b1-2)Man(a1-3)]Man(b1-4)GlcNAc(b1-4)[Fuc(a1-6)]GlcNAc
# Procedure, shortened: as §1
# [22] = target: Gal(b1-4)GlcNAc(b1-3)Gal(b1-4)GlcNAc(b1-3)GalNAc
# Procedure, shortened: as §1
# Gal6S(b1-4)Glc = target: Gal6S(b1-4)Glc
# Procedure, shortened: as §1
# Gal6S(b1-4)GlcNAc = target: Gal6S(b1-4)GlcNAc
# Procedure, shortened: as §1
# [23] = target: GlcNAc(a1-3)Gal(b1-4)GlcNAc
# Procedure, shortened: as §1
# [24] = target: GlcNAc(a1-4)Gal(b1-4)GlcNAc
# Procedure, shortened: as §1
# [25] = target: GlcNAc(a1-4)Gal(b1-4)GlcNAc(b1-3)Gal(b1-4)Glc
# Procedure, shortened: as §1
# [26] = target: GlcNAc(a1-4)Gal(b1-4)GlcNAc(b1-3)Gal(b1-4)GlcNAc
# Procedure, shortened: as §1
binder,measurement,setting,value
"SSR1 (Sclerotium rolfsii), A0A0M3KL30 (protein) TYKITVRVYQTNPDAFFHPVEKTVWKYANGGTWTITDDQHVLTMGGSGTSGTLRFHADNGESFTATFGVHNYKRWCDIVTNLAADETGMVINQQYYSQKNREEARERQLSNYQVKNAKGRNFQIVYTEAEGNDLHANLIIG",glycan array binding signal (z-score),[1],-0.338
same,glycan array binding signal (z-score),[2],-0.321
same,glycan array binding signal (z-score),[3],-0.335
same,glycan array binding signal (z-score),[4],-0.328
same,glycan array binding signal (z-score),[5],-0.306
same,glycan array binding signal (z-score),[6],-0.325
same,glycan array binding signal (z-score),[7],-0.34
same,glycan array binding signal (z-score),[8],0.338
same,glycan array binding signal (z-score),[9],0.292
same,glycan array binding signal (z-score),[10],-0.33
same,glycan array binding signal (z-score),[11],-0.33
same,glycan array binding signal (z-score),[12],-0.321
same,glycan array binding signal (z-score),[13],-0.333
same,glycan array binding signal (z-score),[14],0.823
same,glycan array binding signal (z-score),[15],-0.338
same,glycan array binding signal (z-score),[16],-0.334
same,glycan array binding signal (z-score),[17],-0.342
same,glycan array binding signal (z-score),[18],-0.337
same,glycan array binding signal (z-score),[19],3.01
same,glycan array binding signal (z-score),[20],1.12
same,glycan array binding signal (z-score),[21],-0.33
same,glycan array binding signal (z-score),[22],0.602
same,glycan array binding signal (z-score),Gal6S(b1-4)Glc,-0.323
same,glycan array binding signal (z-score),Gal6S(b1-4)GlcNAc,-0.336
same,glycan array binding signal (z-score),[23],3.12
same,glycan array binding signal (z-score),[24],3.11
same,glycan array binding signal (z-score),[25],3.37
same,glycan array binding signal (z-score),[26],4.43

# Source: the supplement of paper PMC8728848
